High-throughput results deposited in PubChem BioAssay by National Center for Advancing Translational Sciences (NCATS).
DT40 TDP1 no CPT = qHTS for Inhibitors of human tyrosyl-DNA phosphodiesterase 1 (TDP1): qHTS in cells in absence of CPT; AID 686978, 2013; Potency, µM (titrated, usually from 46.2 µM), for the others: at the highest dose activity change, negative = growth inhibition, actives largely listed as inhibitors; DT40 Tdp1-/- hTDP1 cells, no CPT, ATP luminescence, 48 h; hit rate 15% among 420,000; note: potency is the fitted concentration of half-maximal effect; nearly all actives have a fitted effect of over 55% in size
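No-CPT arm: Tdp1-/-;hTDP1 DT40 cells (400/well) plus compounds, incubated ≥48 hr at 37 °C. Readout CellTiter-Glo luminescence.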
uPA surface inh = blocks generation of uPA at the cell surface. cell surface uPA generation assay, qHTS. Potency, µM (doses to about 38.3 µM), without a hit: at the top dose activity change, negative = inhibition, actives largely listed as inhibitors. hit rate 0.31% among 330,000. AID 540303; active = well fitted inhibition curve with a large enough effect; inconclusive = small, poorly fitted or top-dose-only effect; inactive = no such curve, though single readings can be large or run the other way; tested in mouse RAW 264.7 cells; note: potency is the fitted concentration of half-maximal effect; nearly all actives have a fitted effect of over 55% in size
IL1B secr inh = inhibitors of inflammasome signaling (IL-1 beta secretion); THP-1 LPS/ATP IL-1B secretion, AlphaLISA, 16 h; hits give low values; activity change, % at 57.5 µM; hit rate 4.7% among 360,000; in the data active = activity change below about -50%; inconclusive = mostly about -30% to -49%
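THP-1 cells pretreated 1 hr with compounds (up to 57.5 uM final), then stimulated with LPS (250 ng/mL final) plus ATP (1.25 mM final); secreted IL-1B measured by AlphaLISA after 16 hr, decreased signal indicating inhibition.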
HT1080-NT tox = kills 2HG-producing HT-1080-NT fibrosarcoma cells | HT-1080-NT fibrosarcoma viability, CellTiter-Glo ATP luminescence, 48 h | Potency, µM (titrated, usually from 46.1 µM), for inactives: at the highest dose activity, negative = less viability, most hits filed as cytotoxic | AID 686970 | hit rate 1.6% among 360,000;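 note: NT is the 2HG producing partner of a matched IDH1 knockdown line; potency is the fitted concentration of half-maximal effect; 0% = DMSO-treated cells and -100% = media-only wells without cells; nearly all actives have a fitted effect of over 55% in size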
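A 48-hour cytotoxicity screen used HT-1080-NT cells plated 2 hours before compound delivery. ATP-based CellTiter-Glo luminescence measured viability, normalized to DMSO and no-cell controls.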
TDP1 cell CPT = DT40-hTDP1 cell growth loss with CPT | chicken DT40 Tdp1-/-;hTDP1 cells + 20 nM CPT, ATP luminescence, 48 h | Potency, µM (titrated, usually from 46.2 µM), without a hit: top-dose activity change, negative = growth inhibition, usual class: inhibitors | hit rate 12% among 420,000 | AID 686979; note: potency is the fitted concentration of half-maximal effect; nearly all actives have a fitted effect of over 55% in size
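Chicken DT40 Tdp1-/- cells complemented with human TDP1, 400 cells/well, exposed to compounds plus 20 nM camptothecin for at least 48 h at 37 C; viability read as ATP content by CellTiter-Glo luminescence.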
HT1080 IDH1KD tx = HT-1080 IDH1 knockdown cell toxicity (counter line) | HT-1080 IDH1 knockdown viability, ATP luminescence, 48 h | Potency, µM (top dose mostly 46.1 µM), for the others: at the highest dose activity, negative = toxicity, actives largely listed as cytotoxic | hit rate 2% among 360,000 | AID 686971;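 note: potency is the fitted concentration of half-maximal effect; 0% = DMSO wells and -100% = cell-free medium wells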
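Luminescent ATP read-out (CellTiter-Glo, 10 min at room temperature) after 48 h compound exposure at 37 °C gave viability of IDH1-knockdown HT-1080 cells. Activity was normalised to DMSO and cell-free wells, then fitted as concentration-response curves.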
* marks the source's active call; other numbers are inactive results; i = inactive; ? = inconclusive; nt = not tested or not shown; ! = a repeat was not active; [ ] = dose if it differs, or a comment. Rows were chosen to be rich in hits. Some 19% of all compounds tested hit in one or more screens of this group. Unless noted, calls come from the whole dose curve; as a rule, active = well fitted curve in the direction sought with a large enough effect; inconclusive = small, poorly fitted or top-dose-only effect, or another doubt; inactive = no such curve, though single readings can be large; an effect the other way counts as inactive or inconclusive. Unless noted, % is set by controls: 0 for no effect and ±100 for the full control effect.

SMILES	DT40 TDP1 no CPT	uPA surface inh	IL1B secr inh	HT1080-NT tox	TDP1 cell CPT	HT1080 IDH1KD tx
CCn1c(C)c(C)c2cc(C(=O)NCc3ccc(OC)cc3OC)ccc21	15µM*	nt	nt	nt	18µM*	nt
CC(=O)c1cnc2c(C(=O)O)cnn2c1C	1%	2%	11	0%	7%	0%
O=C(CSc1nc2ccccc2o1)N/N=C/c1ccc(O)c(O)c1	21µM*	6.3µM*	28	-10%	18µM*	-12%
CNC(=O)Cn1cc(S(=O)(=O)Cc2ccccc2F)c2ccccc21	?	nt	nt	nt	-5%	nt
CCn1c2ccc(F)cc2c2nnc(SCCN3CCCCC3)nc21	16µM*!	-6%	?	-17%	?	-9%
CSc1nnc(-c2ccccc2)o1	0%	nt	-18	3%	-2%	21%
CC(C)CC1Nc2ncnc(N3CCN(c4ccccc4)CC3)c2N(Cc2ccccc2)C1=O (centres undefined)	15µM*	?	-20	-27%	16µM*	-4%
CCOC(=O)c1c(NC(=O)Cn2nnc3ccccc32)sc2c1CCC(C)C2 (centres undefined)	23µM*	4%	-6	-15%	23µM*	-4%[9.24 µM]
Cc1ccnc(NS(=O)(=O)c2ccc(NC(=O)C(C)(C)Oc3ccc(Cl)cc3)cc2)n1	1%	nt	nt	nt	-15%	nt
COc1ccc2c(c1)c1c(c(=O)n(CCc3ccccc3)c(=O)n1Cc1cccc(F)c1)n2C	-3%	nt	nt	nt	-3%	nt
CC(C)c1cccc(C(C)C)c1NC(=O)CCl	16µM*	nt	-83*	2%	?	-5%
Cc1sc2ncnc(NCC3CCCO3)c2c1C (centres undefined)	9.2µM*	-6%	11	-18%	16µM*	-16%
O=C(Nc1ccc(F)cc1)/C(=C1/CCCCCN1)[N+](=O)[O-]	4%	2%	-25	1%	2%	3%
CC(C)CCCCCCNC(=S)Nc1ccc(S(=O)(=O)N2CCOCC2)cc1	13µM*	?	-82*	?	16µM*	?
C=CCCCCCCCCC(=O)OC	-29%	nt	nt	nt	-4%	nt
Cc1c(C(=O)OCc2ccccc2)[nH]c2c1C(=O)CC(c1ccc(Cl)cc1)C2 (centres undefined)	15µM*	nt	nt	nt	18µM*	nt
CCOCCCNC(=S)Nc1ccc2nc(N3CCOCC3)cc(C)c2c1	?	2%	-12	1%	-23%	1%
CN1CCN(S(=O)(=O)c2ccc(NC(=S)NC(=O)C(C)(C)C)cc2)CC1	?	-1%	-9	9%	-9%	22%
CCSc1nc(-c2ccccc2)nc(C(Cl)Cl)n1	8.2µM*	?	-24	?	1.8µM*	?
CCC1(c2ccc(Cl)cc2)NC(=O)N(CC(=O)NCc2ccc(F)cc2)C1=O (centres undefined)	16µM*	6%	-53*	-24%	?	-10%
Cc1cc(SCC(=O)N/N=C/c2ccc(O)c(O)c2)nc2ccccc12	?	-11%	10	-29%	?	?
CCCCNC(=O)Nc1ccc2c(c1)N(C)C(=O)c1ccccc1S2	16µM*	18%	19	-30%	?	-29%
CCN1C(=O)CC(CC(=O)N2CCCCC2c2nccs2)(c2ccccc2C)C1=O (centres undefined)	-12%	nt	nt	nt	-2%[9.04 µM]	nt
CSc1ccccc1NC(=S)N/N=C/c1cccn1Cc1ccc(F)cc1	23µM*	5%	28	-10%	?	-18%
COc1ccc(NC(=O)/C(C#N)=C/c2ccc(Sc3nncn3C)c([N+](=O)[O-])c2)cc1	26µM*	-11%	?	?	16µM*	?
SMILES	DT40 TDP1 no CPT	uPA surface inh	IL1B secr inh	HT1080-NT tox	TDP1 cell CPT	HT1080 IDH1KD tx
COc1ccc(N(CC(C)C)S(=O)(=O)c2nnc(NC(=O)c3cccs3)s2)cc1	21µM*	nt	nt	nt	?	nt
C#CCN(C[C@H]1[C@H](OC(=O)NCc2ccccc2)[C@H](OC(=O)NCc2ccccc2)C[C@@H](C(=O)OC)[C@H]1C(=O)OC)S(=O)(=O)c1ccc(C)cc1	-105%	nt	?	-2%	-107%	-10%
c1nc(NCC2(N3CCOCC3)CCCCC2)c2ccsc2n1	18µM*	-1%	3	2%	12µM*	2%
COc1ccc(CNC(=O)c2cc3c(=O)oc4ccc(C)cc4c3s2)c(OC)c1	-24%	nt	nt	nt	5%	nt
COc1ccc(-n2c(COc3ccc(C)cc3)nnc2SCc2ccc(C#N)cc2)cc1	?	nt	-6	-14%	?	?
CC1CCC2(CC1)NC(=O)N(CC(=O)N1CCN(C(=O)c3ccco3)CC1)C2=O (centres undefined)	3%	12%	1	-19%[9.24 µM]	3%	-1%
C[C@H](c1ccccc1)N1C[C@H](COCc2ccccc2)Oc2cc(N3CC[C@@H](O)C3)ccc2S1(=O)=O	?	nt	6	?	?	?
COc1ccc(-n2c(CN3CCC(C)CC3)nc3ccc([N+](=O)[O-])cc3c2=O)c(OC)c1	?	-7%	17	-6%	18µM*	-4%
Cc1cccc(C)c1-n1nnnc1SCc1nc(N)nc(N(C)C)n1	2.1µM*	nt	21	?	2.3µM*	?
CC(c1ccccc1)N(CCC(c1ccccc1)C1CCOC(C)(C)C1)C(=O)c1ccco1 (centres undefined)	18µM*	0%	0	7%	?	-2%
O=P(c1ccccc1)(c1ccccc1)c1nc(-c2ccccc2)oc1N1CCOCC1	-28%	0%	-24	-3%	-25%	1%
NC(COCc1ccccc1)c1csc(Nc2nncc3ccccc23)n1 (centres undefined)	21µM*	nt	?	?	?	?
CCN(CC)S(=O)(=O)c1ccc2c(c1)c(=O)c(C(=O)N1CCN(c3ccc(F)cc3)CC1)cn2C	-27%	nt	nt	nt	-17%	nt
CCOc1ccc(/C=N/NC(=O)c2cc3c(OC)cc(OC)cc3[nH]2)cc1OC	16µM*	-9%	?	?	13µM*	?
O=C(Nc1ccccc1N1CCCCC1)c1ccc(Cl)c([N+](=O)[O-])c1	18µM*	-7%	nt	?	?	?
NS(=O)(=O)c1cccc(NC(=O)c2cc(=O)c3ccccc3o2)c1	-19%	0%	-6	8%	12%	12%
